Screens: PubChem BioAssay, Broad Institute
YB-1 expression = inhibitors of YB-1 gene expression, primary screen, cell-based, fluorescence; 0.37% of 30,000 active; U2OS, qRT-PCR YB-1 vs CDIP delta delta Cp, 16 h; active compounds read high; zero = DMSO, each unit about twofold; delta delta Cp (YB-1 minus CDIP) (test concentration not listed);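 active = delta delta Cp rounded down to an integer at or above 3, about 3 SD of DMSO wells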;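 note: higher means less YB-1 transcript or more CDIP transcript relative to DMSO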
U2OS ROS induce = ROS inducers in U2OS cancer cells, primary screen, cell-based, H2DCF-DA fluorescence | U2OS ROS induction | ROS induction (% of piperlongumine), % at 10 µM | 2% of 46,000 active; in the data active = ROS induction above about 79%, passing the limit was not always enough; inconclusive = no clear call, values can overlap the other calls
Each line names hits and unclear results; the compound was inactive in the other large screens. This is a sample that favours compounds with a hit; in the whole collection about 2.1% have one here.

CC(=O)OCC(=O)[C@@]1(OC(C)=O)[C@@H](C)C[C@H]2[C@@H]3C[C@H](F)C4=CC(=O)C=C[C@]4(C)[C@@]3(F)[C@@H](O)C[C@@]21C	none
Cc1ccccc1-c1nnc(SCC(=O)Nc2ccc(Br)c(C)c2C)n1C	none (no result: YB-1 expression)
C[C@@H]1CCCCO[C@@H](CN(C)S(=O)(=O)c2ccccc2)[C@@H](C)CN([C@H](C)CO)C(=O)c2cc(NS(=O)(=O)c3ccc(Cl)cc3)ccc2O1	U2OS ROS induce 113
CCOC(=O)Cn1cnc2c(nnn2-c2ccc(C)cc2)c1=O	none (no result: YB-1 expression)
CCOC(=O)c1nc(-c2ccccc2)sc1-c1ccnn1C(=O)NC(C)C	none (no result: YB-1 expression)
CN=C(C)c1c(O)c2ccccc2oc1=O	none
CCOC(=O)c1cnc2ccccc2c1NCCc1ccccc1	U2OS ROS induce 113 (no result: YB-1 expression)
C[C@@H]1CN([C@H](C)CO)C(=O)c2cccc(NC(=O)c3ccc(-c4nccs4)cc3)c2O[C@H]1CN(C)Cc1ccc(C(F)(F)F)cc1	U2OS ROS induce 105
CCC(C)Nc1cc(C)c(C#N)c2nc3ccccc3n12 (centres undefined)	none (no result: YB-1 expression)
O=C(CSc1nnc(-c2cccnc2)o1)c1ccc(Oc2ccccc2)cc1	none (no result: YB-1 expression)
C[C@H](CO)N1C[C@H](C)[C@H](CN(C)S(=O)(=O)c2ccc(F)cc2)Oc2ccc(NC(=O)Nc3ccc(C(F)(F)F)cc3)cc2CC1=O	U2OS ROS induce 85
C[C@@H]1CCCCO[C@@H](CN(C)S(=O)(=O)c2ccc(Cl)cc2)[C@@H](C)CN([C@H](C)CO)C(=O)c2cc(NC(=O)c3ccccc3)ccc2O1	U2OS ROS induce 133
CC1(C)CC[C@]2(C(=O)OC3OC(CO)C(O)C(O)C3O)CC[C@]3(C)C(=CCC4[C@@]5(C)CC[C@H](OC6OC(C(=O)O)C(O)C(O)C6O)C(CO)(CO)C5CC[C@]43C)[C@@H]2C1 (some centres undefined)	none
CC(C)C[C@H]1C(=O)N2CCC[C@H]2[C@]2(O)O[C@](NC(=O)[C@@H]3C=C4c5cccc6[nH]c(Br)c(c56)C[C@H]4N(C)C3)(C(C)C)C(=O)N12	U2OS ROS induce 107
CCCN(CCC)S(=O)(=O)c1ccc(C(=O)Nc2cccc(SC)c2)cc1	none
COc1cccc2c1N(C(C)=O)C1CC(C)CCC1C2(C)C (centres undefined)	none
COc1ccc(-n2nnc3c(SCC(=O)Nc4cccc(C(F)(F)F)c4)ncnc32)cc1	U2OS ROS induce 261 (no result: YB-1 expression)
COc1ccc2c(c1)c(=O)oc1cc(O)ccc12	none (no result: YB-1 expression)
C[C@@H]1CN([C@@H](C)CO)C(=O)c2cc(NC(=O)Nc3ccc4c(c3)OCO4)ccc2O[C@@H]1CN(C)C(=O)Nc1ccc(C(F)(F)F)cc1	U2OS ROS induce 227
C[C@H]1CN([C@@H](C)CO)C(=O)c2cccc(NS(=O)(=O)c3ccccc3)c2O[C@H]1CN(C)CC1CCCCC1	none
CN(C)C(=O)[C@]1(Cc2ccccc2)N=C(c2ccc(OCCCO)cc2)O[C@@H]1c1ccccc1	none
CCC(C)OC(=O)C(C)Oc1ccc2c3c(c(=O)oc2c1)CCC3 (centres undefined)	none (no result: YB-1 expression)
C[C@H](CO)N1C[C@H](C)[C@H](CN(C)CC2CCCCC2)Oc2ccc(NC(=O)Nc3ccc(C(F)(F)F)cc3)cc2CC1=O	U2OS ROS induce 153
C[C@@H]1CN([C@@H](C)CO)C(=O)c2cc(NS(=O)(=O)c3ccc(F)cc3)ccc2O[C@@H]1CN(C)Cc1ccc(C(=O)O)cc1	none
C[C@@H]1CN([C@H](C)CO)C(=O)Cc2cc(NC(=O)CCCCCC(=O)Nc3ccccc3N)ccc2O[C@@H]1CN(C)Cc1ccc(Cl)c(Cl)c1	U2OS ROS induce 83.7
O=S(=O)(c1ccccc1)N1CCN(CC(O)COc2ccc3c(c2)CCC3)CC1 (centres undefined)	none (no result: YB-1 expression)
CCC(Sc1nnc(N)s1)C(=O)Nc1sc2c(c1C#N)CCCC2 (centres undefined)	none (no result: YB-1 expression)
C[C@@H]1CN([C@H](C)CO)C(=O)Cc2cc(NC(=O)Cc3cn(C)c4ccccc34)ccc2O[C@@H]1CN(C)Cc1ccc(-c2ccccc2)cc1	U2OS ROS induce 109
O=[N+]([O-])c1ccc(N2CCN(S(=O)(=O)c3ccc(F)cc3)CC2)cc1NCc1cccnc1	U2OS ROS induce 136 (no result: YB-1 expression)
Cc1ccc(-c2cc(C)nc(SCC(=O)Nc3ccc(F)cc3)n2)cc1	none (no result: YB-1 expression)
CCOc1ccccc1NC(=O)CSc1cc(C)c2cccc(C)c2n1	none (no result: YB-1 expression)
C=C1C(=O)O[C@H]2C1[C@H](OC(=O)/C(C)=C/CO)C/C(C)=C\CC[C@@]1(CO)OC21 (some centres undefined)	none
C[C@H]1CN([C@@H](C)CO)C(=O)c2cccc(NC(=O)Nc3cccc4ccccc34)c2O[C@@H]1CN(C)S(=O)(=O)c1ccc(F)cc1	U2OS ROS induce 151
COc1ccc(S(=O)(=O)Nc2ccc3c(c2)C(=O)N([C@@H](C)CO)C[C@H](C)[C@H](CN(C)S(=O)(=O)c2cccs2)O3)cc1	none
C=CCNC(=O)[C@H]1[C@@H]2C(=O)O[C@@H](c3ccccc3)[C@@H](c3ccccc3)N2[C@@H](c2ccc(OCCO)cc2)[C@]12C(=O)Nc1ccc(C#CC3(O)CCCCCC3)cc12	none
C[C@H](CO)N1C[C@H](C)[C@@H](CN(C)Cc2ccc(-c3ccccc3)cc2)Oc2ccc(NC(=O)c3ccncc3)cc2C1=O	none
CCNS(=O)(=O)c1cc(-c2nnc(OC)c3ccccc23)ccc1C	none
